# Like-named read-outs stand apart in the source and are kept apart here.
# Legend:
# Conditions in all cases: n = 1
# [1] = tested on: HUNK
# [2] = tested on: ICK
# [3] = tested on: IGF1R
# [4] = tested on: T1, IKK-alpha
# T1 construct: gene CHUK
# [5] = tested on: T2, IKK-beta
# T2 construct: gene IKBKB
# [6] = tested on: T3, IKK-epsilon
# T3 construct: gene IKBKE
# [7] = tested on: INSRR
# [8] = tested on: INSR
# [9] = tested on: IRAK1
# [10] = tested on: IRAK3
# [11] = tested on: IRAK4
# [12] = tested on: ITK
# [13] = tested on: JAK1(JH1domain-catalytic)
# [14] = tested on: JAK1(JH2domain-pseudokinase)
# [15] = tested on: JAK2(JH1domain-catalytic)
# [16] = tested on: JAK3(JH1domain-catalytic)
# [17] = tested on: T4, JNK1
# T4 construct: gene MAPK8
# [18] = tested on: T5, JNK2
# T5 construct: gene MAPK9
# [19] = tested on: T6, JNK3
# T6 construct: gene MAPK10
# [20] = tested on: KIT-autoinhibited
# [21] = concentration: 1 μM, replicates: in singlicate
# 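Also: KINOMEscan kinase panel screen.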
smiles,measurement,setting,value
Cc1ccc(NC(=O)Nc2cccc(Cl)c2)cc1-c1ccc(C(=O)Nc2ccncc2)cc1 [GSK1398468],%Inh,[1]; [21],13%
same,%Inh,[2]; [21],6%
same,%Inh,[3]; [21],0%
same,%Inh,[4]; [21],0%
same,%Inh,[5]; [21],9%
same,%Inh,[6]; [21],15%
same,%Inh,[7]; [21],0%
same,%Inh,[8]; [21],0%
same,%Inh,[9]; [21],27%
same,%Inh,[10]; [21],100%
same,%Inh,[11]; [21],13%
same,%Inh,[12]; [21],16%
same,%Inh,[13]; [21],16%
same,%Inh,[14]; [21],6%
same,%Inh,[15]; [21],1%
same,%Inh,[16]; [21],0%
same,%Inh,[17]; [21],15%
same,%Inh,[18]; [21],14%
same,%Inh,[19]; [21],0%
same,%Inh,[20]; [21],0%
Cl.c1ccc(-c2n[nH]cc2-c2ccnc(-c3ccc(CN4CCOCC4)cc3)c2)nc1 [GW776245],%Inh,[1]; [21],2%
same,%Inh,[2]; [21],0%
same,%Inh,[3]; [21],0%
same,%Inh,[4]; [21],0%
same,%Inh,[5]; [21],0%
same,%Inh,[6]; [21],0%
same,%Inh,[7]; [21],0%
same,%Inh,[8]; [21],0%
same,%Inh,[9]; [21],0%
same,%Inh,[10]; [21],0%
same,%Inh,[11]; [21],0%
same,%Inh,[12]; [21],0%
same,%Inh,[13]; [21],0%
same,%Inh,[14]; [21],2%
same,%Inh,[15]; [21],0%
same,%Inh,[16]; [21],0%
same,%Inh,[17]; [21],31%
same,%Inh,[18]; [21],17%
same,%Inh,[19]; [21],20%
same,%Inh,[20]; [21],0%
COc1cc2ncnc(Nc3ccc4nc(-c5ccccc5)[nH]c4c3)c2cc1OC.Cl [GW282450],%Inh,[1]; [21],0%
same,%Inh,[2]; [21],4%
same,%Inh,[3]; [21],6%
same,%Inh,[4]; [21],0%
same,%Inh,[5]; [21],0%
same,%Inh,[6]; [21],0%
same,%Inh,[7]; [21],0%
same,%Inh,[8]; [21],94.3%
same,%Inh,[9]; [21],25%
same,%Inh,[10]; [21],0%
same,%Inh,[11]; [21],13%
same,%Inh,[12]; [21],14%
same,%Inh,[13]; [21],6%
same,%Inh,[14]; [21],0%
same,%Inh,[15]; [21],0%
same,%Inh,[16]; [21],0%
same,%Inh,[17]; [21],18%
same,%Inh,[18]; [21],26%
same,%Inh,[19]; [21],19%
same,%Inh,[20]; [21],0%
COc1ccccc1-c1ccc2c(NC(=O)C3CC3)n[nH]c2n1 [SB-711239],%Inh,[1]; [21],16%
same,%Inh,[2]; [21],0%
same,%Inh,[3]; [21],0%
same,%Inh,[4]; [21],64%
same,%Inh,[5]; [21],0%
same,%Inh,[6]; [21],24%
same,%Inh,[7]; [21],1%
same,%Inh,[8]; [21],0%
same,%Inh,[9]; [21],15%
same,%Inh,[10]; [21],9%
same,%Inh,[11]; [21],7%
same,%Inh,[12]; [21],0%
same,%Inh,[13]; [21],25%
same,%Inh,[14]; [21],0%
same,%Inh,[15]; [21],0%
same,%Inh,[16]; [21],13%
same,%Inh,[17]; [21],0%
same,%Inh,[18]; [21],9%
same,%Inh,[19]; [21],0%
same,%Inh,[20]; [21],0%
Cc1cccc(-c2nc(Nc3ccncc3)c3ccccc3n2)n1 [GW855857],%Inh,[1]; [21],0%
same,%Inh,[2]; [21],0%
same,%Inh,[3]; [21],0%
same,%Inh,[4]; [21],0%
same,%Inh,[5]; [21],0%
same,%Inh,[6]; [21],0%
same,%Inh,[7]; [21],0%
same,%Inh,[8]; [21],7%
same,%Inh,[9]; [21],0%
same,%Inh,[10]; [21],21%
same,%Inh,[11]; [21],0%
same,%Inh,[12]; [21],24%
same,%Inh,[13]; [21],0%
same,%Inh,[14]; [21],74%
same,%Inh,[15]; [21],0%
same,%Inh,[16]; [21],0%
same,%Inh,[17]; [21],0%
same,%Inh,[18]; [21],6%
same,%Inh,[19]; [21],21%
same,%Inh,[20]; [21],0%
Cl.O=C(Nc1cccc(-c2nn3ncccc3c2-c2ccnc(Nc3cccnc3)n2)c1)c1c(F)cccc1F [GSK312879],%Inh,[1]; [21],0%
same,%Inh,[2]; [21],10%
same,%Inh,[3]; [21],25%
same,%Inh,[4]; [21],30%
same,%Inh,[5]; [21],31%
same,%Inh,[6]; [21],0%
same,%Inh,[7]; [21],9%
same,%Inh,[8]; [21],11%
same,%Inh,[9]; [21],28%
same,%Inh,[10]; [21],0%
same,%Inh,[11]; [21],28%
same,%Inh,[12]; [21],15%
same,%Inh,[13]; [21],15%
same,%Inh,[14]; [21],0%
same,%Inh,[15]; [21],23%
same,%Inh,[16]; [21],0%
same,%Inh,[17]; [21],14%
same,%Inh,[18]; [21],18%
same,%Inh,[19]; [21],19%
same,%Inh,[20]; [21],0%
CC(C)(C)c1ccc(C(=O)Nc2cn3cc(Cl)ccc3n2)cc1,%Inh,[1]; [21],43%
same,%Inh,[2]; [21],0%
same,%Inh,[3]; [21],0%
same,%Inh,[4]; [21],0%
same,%Inh,[5]; [21],100%
same,%Inh,[6]; [21],0%
same,%Inh,[7]; [21],0%
same,%Inh,[8]; [21],0%
same,%Inh,[9]; [21],0%
same,%Inh,[10]; [21],23%
same,%Inh,[11]; [21],0%
same,%Inh,[12]; [21],0%
same,%Inh,[13]; [21],0%
same,%Inh,[14]; [21],7%
same,%Inh,[15]; [21],1%
same,%Inh,[16]; [21],0%
same,%Inh,[17]; [21],0%
same,%Inh,[18]; [21],0%
same,%Inh,[19]; [21],0%
same,%Inh,[20]; [21],42%
Cc1ccc(NC(=O)Nc2cccc(C(F)(F)F)c2)cc1 [GSK955403],%Inh,[1]; 1 µM,0%
same,%Inh,[2]; 1 µM,0%
same,%Inh,[3]; 1 µM,0%
same,%Inh,[4]; 1 µM,0%
same,%Inh,[5]; 1 µM,0%
same,%Inh,[6]; 1 µM,0%
same,%Inh,[7]; 1 µM,0%
same,%Inh,[8]; 1 µM,0%
same,%Inh,[9]; 1 µM,0%
same,%Inh,[10]; 1 µM,100%
same,%Inh,[11]; 1 µM,0%
same,%Inh,[12]; 1 µM,12%
same,%Inh,[13]; 1 µM,0%
same,%Inh,[14]; 1 µM,12%
same,%Inh,[15]; 1 µM,0%
same,%Inh,[16]; 1 µM,0%
same,%Inh,[17]; 1 µM,58%
same,%Inh,[18]; 1 µM,26%
same,%Inh,[19]; 1 µM,46%
same,%Inh,[20]; 1 µM,3%
Fc1cc(Cl)ccc1Nc1ccnc2cc(I)ccc12 [GW551191],%Inh,[1]; [21],45%
same,%Inh,[2]; [21],1%
same,%Inh,[3]; [21],6%
same,%Inh,[4]; [21],1%
same,%Inh,[5]; [21],11%
same,%Inh,[6]; [21],19%
same,%Inh,[7]; [21],0%
same,%Inh,[8]; [21],0%
same,%Inh,[9]; [21],32%
same,%Inh,[10]; [21],11%
same,%Inh,[11]; [21],14%
same,%Inh,[12]; [21],13%
same,%Inh,[13]; [21],0%
same,%Inh,[14]; [21],0%
same,%Inh,[15]; [21],1%
same,%Inh,[16]; [21],0%
same,%Inh,[17]; [21],18%
same,%Inh,[18]; [21],29%
same,%Inh,[19]; [21],10%
same,%Inh,[20]; [21],0%
O=C1NC(=O)C(N2CCc3ccccc32)=C1c1ccccc1Cl [SB-373598],%Inh,[1]; [21],13%
same,%Inh,[2]; [21],17%
same,%Inh,[3]; [21],29%
same,%Inh,[4]; [21],98.1%
same,%Inh,[5]; [21],20%
same,%Inh,[6]; [21],30%
same,%Inh,[7]; [21],2%
same,%Inh,[8]; [21],23%
same,%Inh,[9]; [21],0%
same,%Inh,[10]; [21],9%
same,%Inh,[11]; [21],7%
same,%Inh,[12]; [21],10%
same,%Inh,[13]; [21],3%
same,%Inh,[14]; [21],0%
same,%Inh,[15]; [21],0%
same,%Inh,[16]; [21],40%
same,%Inh,[17]; [21],7%
same,%Inh,[18]; [21],6%
same,%Inh,[19]; [21],5%
same,%Inh,[20]; [21],0%

# — PMC5540273 (PLoS ONE, 2017)
